{
  "source": "PubChem BioAssay AID590",
  "about": "(National Center for Advancing Translational Sciences (NCATS), 2007)",
  "note": "Screen size: about 59,000 compounds; about 6,500 (11%) were called active. Another 15% or so got no clear call; they are omitted. No stated cut-off is given here; in the data, active means max dye-equivalent concentration above about 10 nM; inconclusive means mostly about 1.1 nM to 9.6 nM; inactive means weaker than that. What follows is part of a selection rich in actives, with near analogues and random picks from the rest.",
  "data": [
    {"test": "qHTS Assay for Spectroscopic Profiling in A350 Spectral Region", "details": "Compound autofluorescence, 340/450 nm, Alexa 350 dye-equivalents; active compounds read high", "values": [
      {"smiles": "CC(=NCc1ccc2c(c1)OCO2)C1=C(O)c2ccccc2C1=O", "max dye-equivalent concentration": "inactive"},
      {"smiles": "CCOc1ccccc1C(=O)NCCCn1ccnc1", "max dye-equivalent concentration": "inactive"},
      {"smiles": "C[C@@H]1CC[C@H]2[C@H](C)[C@H]3[C@H](C[C@H]4[C@@H]5CC=C6C[C@@H](O)CC[C@@]6(C)[C@@H]5C[C@@H](O)[C@]34C)N2C1", "max dye-equivalent concentration": "inactive"},
      {"smiles": "CN(CCc1ccccn1)S(=O)(=O)c1ccc2c3c(cccc13)C(=O)N2", "max dye-equivalent concentration": "790 nM (active)"},
      {"smiles": "O=C(NCc1ccccn1)c1cnc2sccn2c1=O", "max dye-equivalent concentration": "inactive"},
      {"smiles": "O=C1CC(c2ccccc2)C(=O)N1c1cccc(O)c1", "note": "(stereo not drawn)", "max dye-equivalent concentration": "inactive"},
      {"smiles": "CC(C)CSC[C@@H]1O[C@H](n2cnc3c(N)nccc32)[C@H](O)[C@@H]1O", "max dye-equivalent concentration": "inactive"},
      {"smiles": "Cc1cc(C(F)(F)F)n2ncc(-c3ccccc3)c2n1", "max dye-equivalent concentration": "12 nM (active)"},
      {"smiles": "CCCC(=O)Nc1cccc(-c2cn3ccsc3n2)c1", "max dye-equivalent concentration": "inactive"},
      {"smiles": "COCC(C)NC(=O)c1ccc(Cl)c(Cl)c1", "note": "(stereo not drawn)", "max dye-equivalent concentration": "inactive"},
      {"smiles": "CN1C(=O)C[C@H](c2ccccc2)C1=O", "max dye-equivalent concentration": "inactive"},
      {"smiles": "CC(=O)/C(=N\\N=C(N)N)c1ccccc1", "max dye-equivalent concentration": "inactive"},
      {"smiles": "CCCCNc1nc2ccccc2nc1NS(=O)(=O)c1cccs1", "max dye-equivalent concentration": "61 nM (active)"},
      {"smiles": "COc1ccc(C(=O)N2CCC3(CC2)CCN(c2ccccn2)CC3)cc1", "max dye-equivalent concentration": "inactive"},
      {"smiles": "O=C(CS(=O)(=O)Cc1ccccc1)NCC1CCCO1", "note": "(stereo not drawn)", "max dye-equivalent concentration": "inactive"},
      {"smiles": "Cc1ccsc1CNn1cnnc1SCc1ccccc1F", "max dye-equivalent concentration": "inactive"},
      {"smiles": "Cc1cccn2c(=O)c3cc(C(=O)N4COCC4(C)C)n(C)c3nc12", "max dye-equivalent concentration": "900 nM (active)"},
      {"smiles": "CC(=O)Nc1ccn(Cc2c(F)cccc2Cl)n1", "max dye-equivalent concentration": "inactive"},
      {"smiles": "O=C1CC2(CCCCC2)Oc2ccc(OCC(=O)N3CCOCC3)cc21", "max dye-equivalent concentration": "1100 nM (active)"},
      {"smiles": "CC(C)C(NC(=O)OCc1ccccc1)C(=O)OCC(=O)N1C(C)CCCC1C", "note": "(stereo not drawn)", "max dye-equivalent concentration": "48 nM (active)"},
      {"smiles": "CCN(CC(=O)NCc1cccs1)c1nnnn1-c1ccccc1", "max dye-equivalent concentration": "inactive"},
      {"smiles": "COc1ccc(Oc2ncc3nc(C)c(=O)n(-c4ccccc4)c3n2)cc1", "max dye-equivalent concentration": "inactive"},
      {"smiles": "COCCNc1nc(-n2nc(C)cc2C)nc2sc3c(c12)CCCC3", "max dye-equivalent concentration": "1300 nM (active)"},
      {"smiles": "O=C1CSC(=O)N1CCOCCN1C(=O)CSC1=O", "max dye-equivalent concentration": "inactive"},
      {"smiles": "CCCc1cc(=O)n2[nH]c(SCc3ccccc3)nc2n1", "max dye-equivalent concentration": "inactive"},
      {"smiles": "COc1cccc(N(C(=O)c2ccn[nH]2)C2(C(=O)Nc3c(C)cccc3C)CCCCC2)c1", "max dye-equivalent concentration": "inactive"},
      {"smiles": "COc1cccc(-c2cc(NCCc3c[nH]c4ccc(OC)cc34)ncn2)c1", "max dye-equivalent concentration": "inactive"},
      {"smiles": "Cc1cccc(CNc2ccnc(-c3cccnc3)n2)c1", "max dye-equivalent concentration": "inactive"},
      {"smiles": "O=C(CSc1nnc(Cc2ccccc2)n1-c1ccccc1)N1CCOCC1", "max dye-equivalent concentration": "inactive"},
      {"smiles": "CCC(=O)Nc1cccc(NC(=O)c2cccnc2)c1", "max dye-equivalent concentration": "inactive"},
      {"smiles": "Cc1ccc2[nH]c(=O)c(-c3nc4c(C)cccn4c3NCc3ccco3)cc2c1", "max dye-equivalent concentration": "inactive"},
      {"smiles": "COc1ccc(Cc2nnc(NC(=O)Cc3cccs3)s2)cc1", "max dye-equivalent concentration": "inactive"},
      {"smiles": "CCNC(=O)c1c(O)c2cccc3c2n(c1=O)CC3", "max dye-equivalent concentration": "22 nM (active)"},
      {"smiles": "CCC(=O)NC(=Nc1nc2ccccc2s1)NC(=O)CC", "max dye-equivalent concentration": "190 nM (active)"},
      {"smiles": "COc1ccc2[nH]c(=O)c(CN(Cc3nnnn3CCc3ccccc3)CC3CCCO3)cc2c1", "note": "(stereo not drawn)", "max dye-equivalent concentration": "300 nM (active)"},
      {"smiles": "Cc1ccccc1NC(=O)c1cc(S(=O)(=O)N2CCOCC2)cs1", "max dye-equivalent concentration": "inactive"},
      {"smiles": "O=S1(=O)CC(NCc2ccccc2)C(Nc2ccc(Cl)cc2)C1", "note": "(stereo not drawn)", "max dye-equivalent concentration": "inactive"},
      {"smiles": "O=C(NCCc1ccccn1)c1ccc(COc2ccccc2)o1", "max dye-equivalent concentration": "inactive"},
      {"smiles": "CCc1c(C)nc(N2CCN(Cc3ccccc3)CC2)[nH]c1=O", "max dye-equivalent concentration": "inactive"},
      {"smiles": "C[N+]1(CCN=C=NC2CCCCC2)CCOCC1", "max dye-equivalent concentration": "inactive"},
      {"smiles": "Cn1c(=O)n(C)c2cc(C(=O)Nc3ccc4c(c3)OCO4)ccc21", "max dye-equivalent concentration": "inactive"},
      {"smiles": "O=C(c1cnccn1)N1CCC2(CCN(Cc3cc(C(F)(F)F)cc(C(F)(F)F)c3)CC2)CC1", "max dye-equivalent concentration": "inactive"},
      {"smiles": "CCn1c(=N)c(S(=O)(=O)c2ccc(F)cc2)cc2c(=O)n3ccccc3nc21", "max dye-equivalent concentration": "780 nM (active)"},
      {"smiles": "O=C(Nc1ccon1)c1cccc(Cl)c1", "max dye-equivalent concentration": "inactive"},
      {"smiles": "CCCC(CCC(=O)OC)(C(=O)OCC)c1csc(N)n1", "note": "(stereo not drawn)", "max dye-equivalent concentration": "inactive"},
      {"smiles": "CCOc1cc(N2CCOCC2)c(OCC)cc1NC(=O)COc1cccc2cccnc12", "max dye-equivalent concentration": "19 nM (active)"},
      {"smiles": "CC(C)(C)OC(=O)c1c(N)n(CCCN2CCCC2=O)c2nc3ccccc3nc12", "max dye-equivalent concentration": "9100 nM (active)"},
      {"smiles": "CCC(=O)Nc1nc2ccccc2n1Cc1ccccc1C", "max dye-equivalent concentration": "inactive"},
      {"smiles": "CCCn1c(=O)c2[nH]c(C3CCCC3)nc2n(CCC)c1=O", "max dye-equivalent concentration": "inactive"},
      {"smiles": "COCCNC(=O)C(c1ccc(C)o1)N(Cc1ccccc1)C(=O)Cn1nnc2ccccc21", "note": "(stereo not drawn)", "max dye-equivalent concentration": "inactive"},
      {"smiles": "COc1ccc2[nH]cc(CCNc3ncnc4ccc(-c5ccccc5CN(C)C)cc34)c2c1", "max dye-equivalent concentration": "inactive"},
      {"smiles": "CC1(C)Cc2cccc(OCC(=O)Nc3nccs3)c2O1", "max dye-equivalent concentration": "inactive"},
      {"smiles": "N#Cc1ccccc1-c1ccc2ncnc(NCc3cccnc3)c2c1", "max dye-equivalent concentration": "inactive"},
      {"smiles": "CCN(CC)CCN1C(=O)C(=O)/C(=C(/O)c2ccc(OC)c(OC)c2)C1c1ccccn1", "note": "(stereo not drawn)", "max dye-equivalent concentration": "42 nM (active)"},
      {"smiles": "COC(=O)c1cn(CC(=O)NCc2cccs2)c2ccccc12", "max dye-equivalent concentration": "inactive"},
      {"smiles": "Cc1nc2ccccc2c(=O)n1CCCn1ccnc1", "max dye-equivalent concentration": "inactive"},
      {"smiles": "CCOC(=O)c1c(NC(=O)CSc2nnc(Cc3csc(N)n3)n2C)sc(C)c1C", "max dye-equivalent concentration": "inactive"},
      {"smiles": "Cc1csc(NC(=O)C2CCCN2C(=O)OCC(C)C)n1", "note": "(stereo not drawn)", "max dye-equivalent concentration": "inactive"},
      {"smiles": "Cc1ccc(S(=O)(=O)N2CCN(C(=O)CCC(=O)NC3CCCc4ccccc43)CC2)cc1", "note": "(stereo not drawn)", "max dye-equivalent concentration": "inactive"},
      {"smiles": "O=C(CC1CCCCC1)Nc1c2c(nn1-c1ccc(F)cc1)CS(=O)(=O)C2", "max dye-equivalent concentration": "inactive"},
      {"smiles": "Cc1cc(NC(=O)CCC(=O)N(c2ccccc2)C(C(=O)NC2CCCC2)c2ccncc2)no1", "note": "(stereo not drawn)", "max dye-equivalent concentration": "inactive"},
      {"smiles": "CCCn1c(C(O)c2cc(OC)ccc2OC)nc2ccccc21", "note": "(stereo not drawn)", "max dye-equivalent concentration": "inactive"},
      {"smiles": "CCOc1ccc2[nH]c(=O)c(C(c3nnnn3CCOC)N3CCOCC3)cc2c1", "note": "(stereo not drawn)", "max dye-equivalent concentration": "690 nM (active)"},
      {"smiles": "COCCNc1cc(-c2c(C)noc2C)ncn1", "max dye-equivalent concentration": "14 nM (active)"},
      {"smiles": "COCCCN1C(=O)c2ccc(C(=O)Nc3ccc(OC)cc3OC)cc2C1=O", "max dye-equivalent concentration": "inactive"},
      {"smiles": "O=S(=O)(NCCOc1cccc2cccnc12)c1ccc(F)cc1", "max dye-equivalent concentration": "inactive"},
      {"smiles": "O=C(c1cccs1)N1CCC(c2nc3ccccc3s2)CC1", "max dye-equivalent concentration": "inactive"},
      {"smiles": "CCS(=O)(=O)N1CCCC(C(=O)NCCCN(C)Cc2ccccc2)C1", "note": "(stereo not drawn)", "max dye-equivalent concentration": "inactive"}
    ]}
  ]
}
